TRHR enhancer: qHTS for Small Molecule Agonists and Allosteric Enhancers of Human TRH Receptor: Primary Screen for Enhancers | Thyrotropin-releasing hormone receptor (Homo sapiens), P34981 | TRHR cells, fluo-8 calcium fluorescence, EC20 TRH enhancement | enhancement, % at 2 µM | 360,000 compounds, 0.66% hits | AID 493056, 2011; in the data active means enhancement above about 30%; further: 0% is about no effect
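Enhancer read-out: after compound pinning and an initial kinetic agonist-mode read, an EC20 of TRH (10 nM final) was injected and fluo-8 calcium signal (Ex 480/Em 530) followed at 1 s/cycle for 100 cycles in TRHR-expressing cells.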
TRHR ag: qHTS for Small Molecule Agonists and Allosteric Enhancers of Human TRH Receptor: Primary Screen for Agonists; Thyrotropin-releasing hormone receptor (Homo sapiens), P34981; TRHR cells, calcium flux fluo-8, FDSS agonist mode; activation, % at 2 µM; 360,000 compounds, 0.18% hits; further: 0% is about no effect
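Steps: seed TRHR cells overnight; add fluo-8 no-wash Ca dye, RT 30 min–1.5 h; record 10 s baseline; pin-transfer compounds; monitor fluorescence 1 cycle/s for the agonist window. Calcium increases flag candidate agonists.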
D1 agonist: Allosteric Agonists of the Human D1 Dopamine Receptor: qHTS; D(1A) dopamine receptor (Homo sapiens), P21728; HEK293 T-REx D1 cells, calcium flux, agonist mode; activation, % at 2 µM; 360,000 compounds, 1% hits; further: 0% is about no effect
Target sequence (P21728 whole entry, looked up): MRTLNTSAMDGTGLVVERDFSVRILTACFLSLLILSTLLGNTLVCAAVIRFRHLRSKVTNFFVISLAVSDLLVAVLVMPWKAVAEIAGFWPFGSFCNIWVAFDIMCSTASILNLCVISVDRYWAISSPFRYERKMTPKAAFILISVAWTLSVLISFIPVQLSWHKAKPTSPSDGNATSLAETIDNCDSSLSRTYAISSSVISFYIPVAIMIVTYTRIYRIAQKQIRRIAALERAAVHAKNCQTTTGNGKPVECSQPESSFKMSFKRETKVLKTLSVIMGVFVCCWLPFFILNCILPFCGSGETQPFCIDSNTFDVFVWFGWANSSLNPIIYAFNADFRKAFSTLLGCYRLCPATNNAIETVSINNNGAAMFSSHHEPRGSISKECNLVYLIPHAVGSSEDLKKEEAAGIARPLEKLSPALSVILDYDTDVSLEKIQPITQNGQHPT
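Agonism was scored from calcium flux recorded over 180 s (1 read/s) after pintool compound addition, following a 10-cycle baseline. Cells were inducible force-coupled HEK293 TREx D1, plated overnight at 30 C and loaded with no-wash calcium dye.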
D1 antag: Antagonist of Human D 1 Dopamine Receptor: qHTS | HEK293 TREx D1 cells, calcium flux, dopamine EC80; stronger effect = lower value | activity change, negative = inhibition, % at 10 µM | 360,000 compounds, 3.2% hits | AID 504652, 2011; in the data active means activity change below about -30%; further: on the % scale 0 is the no-effect control and ±100 the full control effect
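Compound effects on dopamine-evoked calcium signalling were measured in tetracycline-induced HEK293 Trex D1 cells. Dopamine at EC80 followed a 180 s compound pre-read, and fluorescence was tracked kinetically for 180 s more.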
D1 potentiator: Potentiators of Human D1 Dopamine Receptor: qHTS | D(1A) dopamine receptor (Homo sapiens), P21728 | HEK293 TREx D1 cells, calcium flux, dopamine EC20 potentiation | potentiation, % at 10 µM | 360,000 compounds, 0.036% hits | AID 504651, 2011; in the data active means potentiation above about 30%; further: 0% is about no effect
Active calls of the source: *; ! = not active in a repeat. In the library only some 4.7% were active in any assay of this set; here they are far more common. Unless noted, no stated cut-off is given here; in the data, active means activation above about 30%; inactive means the rest.

SMILES	TRHR enhancer	TRHR ag	D1 agonist	D1 antag	D1 potentiator
CCN(Cc1ccccc1)S(=O)(=O)c1cc(C(=O)OC)n(C)c1	-7.0	-0.4	13.0	-24.0	-7.5
O=C(CN1C(=O)COc2ccccc21)NCCN1CCOCC1	-3.1	0.7	0.5	-17.9	-8.9
Cc1ccn2c(CN(C)CCn3nc(C)cc3C)c(C(=O)N3CCCCCC3)nc2c1	-0.5	-0.7	-1.2	-35.9*	2.1
CC(C)Oc1ccccc1NC(=O)CSc1nccn1C	-3.8	0.1	1.6	2.0	1.4
COc1ccc(/C=C/C(=O)OCC(=O)c2c(N)n(C)c(=O)n(C)c2=O)cc1	12.1	1.7	13.4	-32.2*	1.4
CCNc1ccc(S(=O)(=O)C(F)(F)F)cc1NC(=O)C12CCC(CC1)C2	-3.1	0.9	6.7	-5.7	-0.1
Cc1ccc(N=CC2=C(O)CC(c3ccco3)CC2=O)cc1 (stereo not given)	2.5	-0.1	3.4	-37.6*	2.9
COc1ccc(CCN2CC34C=CC(O3)C(C(=O)NCc3ccccc3Cl)C4C2=O)cc1OC (stereo not given)	-3.7	-0.6	1.8	-4.9	-4.7
CC(=O)Nc1cccc(NC(=O)C(=O)NCCc2sc(-c3ccccc3)nc2C)c1	-0.6	0.5	9.1	-40.0*	-5.7
O=C(NCCCN1CCN(c2ccc(F)cc2)CC1)c1ccc2nc(Cc3ccccc3)oc2c1	-5.7	0.5	25.6	-38.4*	-3.9
COc1cccc(NC(=O)c2nnn(Cc3ccc(OC)c(Br)c3)c2N)c1	0.5	0.3	4.6	-72.9*	-1.9
COc1ccc(/C=C/C(=O)c2ccc(C(=O)/C=C/c3ccc(OC)c(OC)c3)cc2)cc1OC	-0.9	8.7	27.4	-18.7	-3.8
O=C(NCc1ccc(F)cc1)C1CCCN(C(=O)Nc2ccc(F)cc2)C1 (stereo not given)	-0.3	-0.8	3.0	-85.9*	-2.2
Cc1nc([N+](=O)[O-])cn1Cc1cccc([N+](=O)[O-])c1	1.8	1.1	3.2	-31.3*	-6.4
COc1ccc(NC(=O)N2CCC(CN3CCCC3)CC2)c(OC)c1	1.3	-0.1	-0.7	-29.2	-1.1
CCOc1ccc(CN(C(=O)c2cccs2)C2CCS(=O)(=O)C2)cc1 (stereo not given)	2.9	-0.5	1.7	-43.5*	-7.5
Cc1ccc(N2CC(C(=O)Nc3nnc(SCc4ccccn4)s3)CC2=O)cc1 (stereo not given)	0.5	0.0	3.8	-0.2	0.9
COc1ccccc1N/C(N)=N/c1nc(C)cc(C)n1	0.3	-0.2	3.0	-33.7*	-12.7
COc1ccc(C(=O)NC2CCN(C(=O)NCc3ccccc3)CC2)cc1	3.7	0.4	4.5	-10.5	-3.0
CCCc1cc(-c2n[nH]c(C)c2-c2ccc(C(=O)OCC)o2)c(O)cc1O	2.1	-0.2	65.3*	62.9	-2.5
Clc1ccc(-c2cc(COc3ccccc3)on2)cc1	14.3	2.9	35.2*	11.2	5.1
Cc1[nH]c2ccccc2c1/C=N/NC(=O)CCC(=O)Nc1ccccc1	16.7	0.6	1.0	-47.6*	-4.2
O=C(NCCN1CCOCC1)c1cc(-c2ccc(Cl)cc2Cl)on1	-5.8	-0.1	1.1	-34.4*	6.5
COC(=O)c1cn[nH]c1N	6.0	0.7	3.9	-30.4*	-10.4
COC(=O)c1ccc(/C=C/C(=O)c2ccc(OC)cc2)cc1	-1.8	0.3	6.3	-37.8*	5.0
SMILES	TRHR enhancer	TRHR ag	D1 agonist	D1 antag	D1 potentiator
OC1(c2ccc3c(c2)OCO3)CCN(Cc2ccccn2)CC1	-0.1	-0.1	0.9	-40.2*	-4.4
COc1cnc(-c2ccccn2)nc1Sc1ccc(C)cc1	4.7	-0.4	6.5	2.9	-2.8
CC(C)(C)N(Cc1ccccc1)C(=O)COC(=O)C1=NN(c2ccccc2)C(=O)CC1	1.2	-0.4	1.2	-14.6	-2.1
O=C(NCCc1ccccc1)c1ccc(Nc2nc3ccccc3n3nnnc23)cc1	2.7	0.8	3.5	3.6	7.7
CCOc1ccc(OCCNCc2ccc(OC(C)C(=O)N(C)C)c(OCC)c2)cc1 (stereo not given)	12.2	-0.2	56.5*	10.4	-1.6
Nc1nc2c(s1)CC(c1ccccc1)CC2 (stereo not given)	5.0	0.1	5.2	-30.3*	-2.9
O=C(O)c1ccc2c(c1)C(=O)N([C@]1(C(=O)O)CC1c1ccccc1)C2=O (stereo not given in full)	5.7	0.7	3.2	15.4	-6.2
Cc1ccc2c(c1)N(C(=O)CCC(=O)NCCCN1CCC(Cc3ccccc3)CC1)CCO2	-3.3	0.8	22.6	-40.4*	-10.8
COc1ccc(S(=O)(=O)N(CC(=O)NC2CC2)c2ccc(C)cc2)cc1	-4.1	0.5	2.0	0.0	6.1
O=C(Cn1c(SCC(=O)Nc2ccc(F)cc2)nc2ccccc21)NCc1ccccc1Cl	9.0	-0.1	32.7*	-20.2	-0.3
Cc1ccn2c(CN3CCOCC3)c(-c3ccccc3)nc2c1	-1.8	-0.2	1.9	-32.4*	-4.5
COC(=O)c1ccccc1NC(=O)C1=CC(c2ccc3c(c2)OCO3)=NS(=O)(=O)N1C	3.1	0.2	0.3	-8.3	1.9
CCOc1ccc(C(=O)Nc2cc(S(=O)(=O)Nc3ccccc3Cl)ccc2N2CCOCC2)cc1	40.1*	-1.2	6.1	-13.8	-2.3
c1ccc(-c2cc(-c3nnco3)c3ccccc3n2)nc1	34.3*	-0.2	-1.1	-1.6	9.8
CN(Cc1ccccc1)S(=O)(=O)c1nnc(NC(=O)c2ccccc2Cl)s1	13.0	-0.1	1.2	-3.7	-2.5
CCOc1ccc(-c2nnc3ccc(SC(C)C)nn23)cc1	5.7	-1.5	2.1	-42.3*	-3.1
CC(=O)c1c(C)[nH]c(C(=O)Nc2cccc3ccccc23)c1C	-4.5	-0.5	9.8	-33.1*	-10.1
C/C(=N/NC(=O)c1cc(-c2ccc(Br)s2)[nH]n1)c1ccco1	2.8	-0.5	0.0	-46.0*	-10.2
O=C(c1c(F)cccc1F)N1CCCc2ccccc21	32.2*	0.0	4.1	3.5	2.3
